Test results from PubChem BioAssay AID1942 (Johns Hopkins Ion Channel Center, 2009).
The campaign covered roughly 2,400 compounds. About 580 (24%) were called active. Not all results are given here. Values without a mark were called inactive.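 Rule for the calls: active = activity change at or above the mean plus 3 SD of buffer wells without dofetilide, per plate; inactive = the rest.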

target: Potassium voltage-gated channel subfamily KQT member 2 (Rattus norvegicus) (UniProt O88943); experiment: KCNQ2 potentiation in CHO cells – cell-based, FluxOR thallium flux, counter-screen for hERG block protector project, confirmation (AID 1942); conditions: FluxOR thallium flux fluorescence, at 10 µM, hits give high values;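 note: normalized value minus buffer-control mean plus three SD of buffer wells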
Sequence (O88943 whole entry, looked up): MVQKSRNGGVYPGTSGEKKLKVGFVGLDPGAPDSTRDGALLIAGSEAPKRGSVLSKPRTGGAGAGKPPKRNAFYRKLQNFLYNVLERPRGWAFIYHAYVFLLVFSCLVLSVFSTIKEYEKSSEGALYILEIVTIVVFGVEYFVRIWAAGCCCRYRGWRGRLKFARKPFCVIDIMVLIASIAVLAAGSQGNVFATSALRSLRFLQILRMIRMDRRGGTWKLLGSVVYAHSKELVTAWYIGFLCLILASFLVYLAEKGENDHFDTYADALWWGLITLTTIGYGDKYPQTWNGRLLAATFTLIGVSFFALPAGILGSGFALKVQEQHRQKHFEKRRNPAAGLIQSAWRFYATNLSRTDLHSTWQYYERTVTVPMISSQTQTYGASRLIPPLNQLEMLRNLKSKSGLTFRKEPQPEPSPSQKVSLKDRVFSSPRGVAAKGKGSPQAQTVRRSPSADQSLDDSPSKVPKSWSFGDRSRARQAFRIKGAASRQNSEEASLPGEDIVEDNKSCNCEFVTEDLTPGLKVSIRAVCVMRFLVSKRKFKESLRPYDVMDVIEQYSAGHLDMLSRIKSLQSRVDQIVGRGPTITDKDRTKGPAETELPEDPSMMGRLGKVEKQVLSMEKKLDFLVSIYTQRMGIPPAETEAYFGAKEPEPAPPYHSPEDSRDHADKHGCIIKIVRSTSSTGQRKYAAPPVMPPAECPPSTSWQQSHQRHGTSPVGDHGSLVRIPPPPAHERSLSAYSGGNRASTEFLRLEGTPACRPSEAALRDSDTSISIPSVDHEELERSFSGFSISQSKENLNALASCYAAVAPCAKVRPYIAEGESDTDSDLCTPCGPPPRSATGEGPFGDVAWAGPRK

| Structure (SMILES) | activity change, less the hit threshold |
| --- | --- |
| N#C/C(=C\c1ccc(-c2ccccc2Cl)o1)C(=O)Nc1nc2ccccc2s1 | -10.9% |
| COCCNC(=O)CN(C(=O)c1ccc(N2CCCC2)nc1)c1ccccc1 | -18.5% |
| O=C(O)CSCc1c(F)cccc1Cl | -31.3% |
| CC(C)(C)Cc1nnc(NC(=O)c2ccco2)s1 | -19.2% |
| CON/C=N/C(=S)Nc1ncc(C(F)(F)F)cc1Cl | 29.7% (active) |
| O=C(/C=C/Nc1ccccc1)C(F)(F)F | -19.8% |
| CCOc1ccc(OCC(=O)OCC(=O)N2CCN(C(=O)c3ccco3)CC2)cc1 | -10.5% |
| Cc1c(-c2ccn[nH]2)cc(NC(=O)c2ccc(Cl)cc2)c(=O)n1N | -24.4% |
| COc1ccc(CCNC(=O)c2ccc3c(c2)OCO3)cc1 | -18% |
| c1cnc2c(Oc3ncnc4sccc34)cccc2c1 | -17% |
| Cc1nc2c(C(=O)NCCc3ccccc3)c[nH]n2c(=O)c1Cl | -7.3% |
| CCOC(=O)c1c(NC(=O)/C=C/c2ccco2)sc(C)c1C | -12% |
| CCCOc1ccc(CN(CCC#N)C(=S)NC(=O)c2ccccc2)cc1 | 7.3% (active) |
| Nc1ccc(C(=O)OCC(=O)N2CCN(C(=O)c3ccco3)CC2)cc1[N+](=O)[O-] | -23.4% |
| O=C(COc1ccc(Br)cc1Br)NC(=S)N1CCCc2ccccc21 | -16.8% |
| CCC(C)(C(=O)NC1CCCC1)N(Cc1ccco1)C(=O)c1ccccn1 (stereo not drawn) | -21.1% |
| COc1cc(Cl)cc(C(c2c(C(=O)O)[nH]c3ccccc23)c2c(C(=O)O)[nH]c3ccccc23)c1O | -20.1% |
| C=CCN(c1ccccc1)S(=O)(=O)c1cccc(C(=O)Nc2nnc(SCC)s2)c1 | -20.2% |
| CCCN(C(=O)c1ccco1)c1nnc(-c2ccncc2)s1 | -7.4% |
| CC(C)(C)OC(=O)N1CCC2(CC1)Oc1ccc(Cl)cc1C(=O)C21CC(c2ccc(Cl)cc2)=NO1 (stereo not drawn) | -20.7% |
| Cc1ccc(Cn2nnc3c(=O)n(CC(=O)N4CCCc5ccccc54)cnc32)cc1 | -14.8% |
| Cc1nn(-c2ccccc2)c(Cl)c1/C=C1\SC(=S)NC1=O | 60.1% (active) |
| COc1ccc(/C=C2\SC(=N)N(c3nccs3)C2=O)cc1OC | -16.2% |
| Cn1c(=O)cc(-c2ccccc2)c2ccccc21 | -20.4% |
| O=C1NCCN1Cc1ccccc1F | -11.9% |

| Structure (SMILES) | activity change, less the hit threshold |
| --- | --- |
| Cc1c(C)n(CCN(C)C)c2ccc(C(=O)OCCN(C)C)cc12 | -12.7% |
| CC1=[N+]([O-])C(C)(C)C(c2ccc(Br)cc2)=[N+]1[O-] | 7.3% (active) |
| Cc1ccc(OCCC(=O)OC(C)C(=O)NC2CC2)cc1 (stereo not drawn) | -9% |
| CCOC(=O)C(=CNc1cc(C)ccn1)C(=O)OCC | -11.3% |
| Cc1occc1C(=O)Nc1cccc([N+](=O)[O-])c1 | -10.3% |
| Cc1ccc(OCCC(=O)OC(C)C(=O)Nc2ccc(Cl)cn2)cc1 (stereo not drawn) | -8.9% |
| Cc1ccc(C(=O)NC(C)c2ccc(C)c(C)c2)s1 (stereo not drawn) | 24.3% (active) |
| CCOC(=O)C1CCN(S(=O)(=O)c2cccc3nonc23)CC1 | -11.1% |
| COC(=O)Sc1nnc(-c2ccc(Br)cc2)o1 | -1.8% |
| O=C(CN1CCCCCC1)Nc1ccc(Oc2ccccc2)cc1 | -20.3% |
| Cc1cc(NC(=O)CSc2ccc3nnc(-c4cccs4)n3n2)no1 | -20.2% |
| COC(=O)CSc1nnc(COc2ccc3ccccc3c2)o1 | -16% |
| COC(=O)c1ccc(C2C(C#N)=C(N)Oc3cc(O)ccc32)cc1 (stereo not drawn) | -8.7% |
| O=C(NC(=S)Nc1ccc(N2CCOCC2)c(Cl)c1)c1sc2ccccc2c1Cl | -10.6% |
| O=C(N/N=C/c1ccccc1[N+](=O)[O-])c1ccc(CN2CCOCC2)cc1 | -14.3% |
| O=c1cc(CN2CCN(S(=O)(=O)c3ccc4c(c3)OCCO4)CC2)c2ccc(O)cc2o1 | -20% |
| CN(C(=S)NC(=O)c1ccccc1)C1CCCCC1 | 2% (active) |
| CCOC(=O)c1cnc(-n2nc(C)cc2C)nc1NNc1nc(-c2ccccc2)cc(-c2ccccc2)n1 | -15% |
| COc1ccc(NC(=O)N2CCN(c3ccc([N+](=O)[O-])cc3)CC2)cc1OC | -23.2% |
| CC1CCC(n2c(=S)[nH]c3ccccc3c2=O)CC1 (stereo not drawn) | 47.8% (active) |
| O=C(O)c1ccc2c3n(nc2c1)-c1ccc(Cl)cc1CO3 | -11.6% |
| CC(Sc1n[nH]c(=O)[nH]c1=O)C(=O)OCc1ccccc1 (stereo not drawn) | -11.2% |
| CCOc1ccc(C(=O)N(CN2CCCC2=O)c2ccc(C)cc2)cc1 | 21.8% (active) |
| O=C(NC(=S)Nc1cccc(C(F)(F)F)c1)c1csnn1 | 115% (active) |
| CC(C)[C@H](NC(=O)c1ccco1)C(=O)OCC(=O)Nc1cccc(F)c1 | -22% |

| Structure (SMILES) | activity change, less the hit threshold |
| --- | --- |
| Cc1cccc(NC(=S)N/N=C2\CC(C)(C)Oc3ccc(O)cc32)c1 | -9.9% |
| O=c1cc(-c2c(F)c(F)c(F)c(F)c2F)oc2ccccc12 | 12.2% (active) |
| CCCCn1nnc(NC(=O)c2ccc(-c3cccc([N+](=O)[O-])c3)o2)n1 | -21.1% |
| COCCN(C(=O)CSc1nnc(C)n1Cc1ccccc1)c1c(N)n(CC(C)C)c(=O)[nH]c1=O | -21.8% |
| COC(=O)c1cccc(/C=N/NC(N)=S)c1O | -2.4% |
| CN1C(=O)c2ccc(C(=O)NCc3ccccc3)cc2C1=O | -20.8% |
| COCCOC(=O)C1=C(C)Nc2ncnn2C1c1ccc(F)cc1 (stereo not drawn) | -22% |
| C=CCn1c(O)c(N=NC(=S)Nc2ccc(OC)cc2)c2ccccc21 | 25% (active) |
| COc1ccccc1C1C(C(=O)c2ccc(C)o2)=C(O)C(=O)N1c1cc(C)on1 (stereo not drawn) | -9.3% |
| O=C(CCC1CCCC1)NNC(=O)c1cccc(Cl)c1 | 11.7% (active) |
| Cn1c(O)c(N=NC(=S)Nc2ccccc2F)c2cc(S(=O)(=O)N3CCOCC3)ccc21 | -19.7% |
| Cc1cc2c(cc(C(=O)OC(C(=O)NCc3ccco3)C(C)C)n2C)o1 (stereo not drawn) | -16.3% |
| Cc1ccc(-n2nc(C)c3c2OC(N)=C(C#N)C3c2ccoc2)cc1 (stereo not drawn) | -13.7% |
| COc1cccc(C(=O)NNC(=O)C(=O)Nc2ccc(C)cc2)c1 | 78.3% (active) |
| CC1=NN(c2ccccc2)C(=O)/C1=C/c1ccc(-c2ccc(C)c(C(=O)O)c2)o1 | -18.9% |
| COc1ccc(NC(=O)CSCC(=O)Oc2c(OC)cccc2OC)cc1 | -22.1% |
| CS(=O)(=O)N(CCc1ccccc1)CC(=O)N1CCN(c2ccc(F)cc2)CC1 | -26.1% |
| COc1ccc(/C=C/C(=O)Nc2ccccc2C(=O)O)cc1 | -2.2% |
| COc1ccc2ncc(OC(C)=O)cc2c1 | -7.9% |
| CCOc1ccc(N(CC)C(=O)COc2cc(=O)n(C)c3ccccc23)cc1 | -27% |
| O=C(NC1CCN(c2ncccn2)CC1)c1c(F)cccc1F | -9.6% |
| O=c1c(O)c(-c2cccs2)oc2ccccc12 | 95.3% (active) |
| Cc1ccc(C(=O)NC(=S)N(C)C2CCCCC2)cc1Br | 2.9% (active) |
| CC(/C=C1\N=C(SCc2ccccc2Cl)SC1=O)=C\c1ccccc1 | -10.1% |
| CCOC(=O)N/N=C/C=C/c1ccccc1[N+](=O)[O-] | 5.2% (active) |

| Structure (SMILES) | activity change, less the hit threshold |
| --- | --- |
| CCn1cc(C(=O)NCCN(C)C)c(=O)c2cc(F)c(N3CCN(C)CC3)cc21 | -23.9% |
| NC(=O)Cn1nnc(-c2ccc(CN3CCCCC3)cc2)n1 | -14.8% |
| Cc1nc2cc3sc(C)nc3cc2s1 | -9.2% |
| O=c1cc(-c2ccccc2)nc2c(-c3ccccc3)c(C(F)(F)F)[nH]n12 | 59.6% (active) |
| COc1cc(C(=O)NCCNc2nc3cc(C)ccc3cc2C#N)cc(OC)c1OC | -18.4% |
| COc1ccc(CN2CCn3ncc(C(=O)Nc4ccccc4)c3C2=O)cc1 | -13.1% |
| CCOC(=O)c1c(-c2ccc(C)o2)csc1NC(=S)NC(=O)N(C)C | 24.3% (active) |
| C=CCn1c(=S)[nH]c2nc3c(cc2c1=O)CCCC3 | -7.5% |
| Cc1[nH]c(=S)c(C#N)c(C)c1Cc1ccc(Cl)cc1Cl | -7.1% |
| CCOC(=O)C(=CNc1cc(C)nn1C(C)(C)C)C(=O)OCC | -8.9% |
| Fc1cccc2sc(Nc3nc4c(F)cccc4s3)nc12 | 0.7% (active) |
| CCOC(=O)c1c(C)[nH]c(=S)c(C#N)c1-c1ccc(Cl)cc1 | 5.2% (active) |
| N=c1sccn1CC(=O)Nc1ccccc1Cc1ccccc1 | -16.3% |
| COc1cccc(C(=O)/C=C/Nc2ccc(S(=O)(=O)Nc3cnc4ccccc4n3)cc2)c1 | -20.6% |
| CCOC(=O)c1c(C)oc2cc(Br)c(OC)cc12 | -14.7% |
| CCC1Nc2ncnc(N3CCOCC3)c2N(Cc2ccc(C)cc2)C1=O (stereo not drawn) | -18.9% |
| CCCCNC(=S)NNC(=O)c1ccc2c(c1)OCO2 | -24.3% |
| CC(C)(C)c1ccc(/C=C/C(=O)N2CCCCC2)cc1 | 5.1% (active) |
| Cc1ccc(-c2cc(-c3n[nH]c(=S)o3)c3ccccc3n2)cc1 | 37.2% (active) |
| O=C(NNC(=O)C12CC3CC(CC(O)(C3)C1)C2)c1ccccc1O | -1.7% |
| CCCCC(CC)CNC(=O)Cn1c(=S)[nH]c2ncccc2c1=O (stereo not drawn) | -9.7% |
| COC(=O)c1sccc1NC(=S)NCc1ccc(Cl)cc1 | 3.3% (active) |
| O=C(Nc1ccccc1C(=O)O)c1cncc(Br)c1 | -3% |
